In PubChem BioAssay AID1159580 (chemical genetic matrix, 2015):
Values joined by “and” are separate entries in the source; they are usually repeats but may differ in a detail not shown here. Identical values can stand only once. Out of some 5,500 compounds screened, about 2,000 (36%) were called active. About 18% were inconclusive and are not listed. No stated cut-off is given here; in the data, active means normalized growth mostly below about 0.91 (no sharp cut-off); inconclusive means no clear call, values can overlap the other calls; inactive means mostly above about 0.92. Some of the results follow.

Experiment: chemical genetic growth profiling, strain panel (AID 1159580);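 further: tested at 20 µM; growth read once vehicle control cultures reached saturation at 30 °C; 1 = growth at the plate median or of vehicle wells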
Details: S. cerevisiae deletion strains, growth OD

## CC(C)c1ccc2c(c1)CCC1[C@](C)(CN)CCC[C@]21C (stereo partly specified)
Locus YAL013W, strain DEP1, stronger effect = lower value
  normalized growth: 0.598 (active)
Locus YAL021C, strain ccr4, stronger effect = lower value
  normalized growth: 0.819 (active)
Locus YAL026C, strain drs2, stronger effect = lower value
  normalized growth: 0.0819 (active)
Locus YAL030W, strain snc1, stronger effect = lower value
  normalized growth: 1.01 (inactive)
Locus YBL061C, strain skt5, stronger effect = lower value
  normalized growth: 1.01 (inactive)
Locus YBR009C, strain hhf1, stronger effect = lower value
  normalized growth: 0.927 (inactive)
Locus YBR021W, strain FUR4, stronger effect = lower value
  normalized growth: 0.392 (active)
Locus YBR023C, strain chs3, stronger effect = lower value
  normalized growth: 0.947 (inactive)
Locus YBR171W, strain sec66, stronger effect = lower value
  normalized growth: 1.02 (inactive)
Locus YBR229C, strain ROT2, stronger effect = lower value
  normalized growth: 0.925 (inactive)
Locus YBR231C, strain swc5, stronger effect = lower value
  normalized growth: 0.974 (inactive)
Locus YBR279W, strain paf1, stronger effect = lower value
  normalized growth: 0.976 (inactive)
Locus YCL011C, strain gbp2, stronger effect = lower value
  normalized growth: 0.942 (inactive)
Locus YCL016C, strain dcc1, stronger effect = lower value
  normalized growth: 0.952 (inactive)
Locus YCL029C, strain bik1, stronger effect = lower value
  normalized growth: 0.652 (active)
Locus YCL061C, strain MRC1, stronger effect = lower value
  normalized growth: 0.983 (inactive)
Locus YCL069W, strain vba3, stronger effect = lower value
  normalized growth: 1 (inactive)
Locus YCR088W, strain abp1, stronger effect = lower value
  normalized growth: 1.01 (inactive)
Locus YDL005C, strain med2, stronger effect = lower value
  normalized growth: 1.03 (inactive)
Locus YDL035C, strain GPR1, stronger effect = lower value
  normalized growth: 0.253 (active)
Locus YDL040C, strain nat1, stronger effect = lower value
  normalized growth: 1.01 (inactive)
Locus YDL074C, strain BRE1, stronger effect = lower value
  normalized growth: 0.45 (active)
Locus YDL101C, strain DUN1, stronger effect = lower value
  normalized growth: 0.199 (active)
Locus YDL134C, strain PPH21, stronger effect = lower value
  normalized growth: 0.486 (active)
Locus YDL185W, strain tfp1, stronger effect = lower value
  normalized growth: 0.88 (active)
Locus YDL192W, strain arf1, stronger effect = lower value
  normalized growth: 0.0814 (active)
Locus YDR001C, strain nth1, stronger effect = lower value
  normalized growth: 1.02 (inactive)
Locus YDR069C, strain doa4, stronger effect = lower value
  normalized growth: 0.839 (active)
Locus YDR101C, strain arx1, stronger effect = lower value
  normalized growth: 0.13 (active)
Locus YDR137W, strain rgp1, stronger effect = lower value
  normalized growth: 1.03 (inactive)
Locus YDR150W, strain NUM1, stronger effect = lower value
  normalized growth: 0.786 (active)
Locus YDR159W, strain sac3, stronger effect = lower value
  normalized growth: 1.02 (inactive)
Locus YDR162C, strain NBP2, stronger effect = lower value
  normalized growth: 0.0633 (active)
Locus YDR195W, strain ref2
  normalized growth: 1.1 (inactive)
Locus YDR297W, strain sur2, stronger effect = lower value
  normalized growth: 0.992 (inactive)
Locus YDR318W, strain mcm21, stronger effect = lower value
  normalized growth: 0.457 (active)
Locus YDR334W, strain swr1, stronger effect = lower value
  normalized growth: 1.01 (inactive)
Locus YDR335W, strain msn5, stronger effect = lower value
  normalized growth: 0.969 (inactive)
Locus YDR388W, stronger effect = lower value
  normalized growth: 0.284 (active)
Locus YDR392W, strain spt3, stronger effect = lower value
  normalized growth: 0.5 (active)
Locus YDR502C, strain sam2, stronger effect = lower value
  normalized growth: 0.0848 (active)
Locus YEL003W, strain gim4, stronger effect = lower value
  normalized growth: 0.927 (inactive)
Locus YEL037C, strain rad23, stronger effect = lower value
  normalized growth: 1.01 (inactive)
Locus YEL061C, strain CIN8 (second series), stronger effect = lower value
  normalized growth: 1.01 (inactive)
Locus YEL061C, strain CIN8, stronger effect = lower value
  normalized growth: 0.65 (active)
Locus YER015W, strain faa2, stronger effect = lower value
  normalized growth: 0.951 (inactive)
Locus YER016W, strain bim1, stronger effect = lower value
  normalized growth: 1.02 (inactive)
Locus YER110C, stronger effect = lower value
  normalized growth: 0.684 (active)
Locus YER111C, strain swi4, stronger effect = lower value
  normalized growth: 1.03 (inactive)
Locus YER155C, strain BEM2 (second series), stronger effect = lower value
  normalized growth: 0.367 (active)
Locus YER167W, strain BCK2, stronger effect = lower value
  normalized growth: 0.661 (active)
Locus YFR010W, strain ubp6, stronger effect = lower value
  normalized growth: 0.811 (active)
Locus YGL078C, strain dbp3, stronger effect = lower value
  normalized growth: 0.906 (active)
Locus YGL086W, strain mad1, stronger effect = lower value
  normalized growth: 0.167 (active)
Locus YGL167C, strain pmr1, stronger effect = lower value
  normalized growth: 1.01 (inactive)
Locus YGL173C, strain kem1, stronger effect = lower value
  normalized growth: 0.971 (inactive)
Locus YGL227W, strain vid30, stronger effect = lower value
  normalized growth: 1.02 (inactive)
Locus YGL240W, strain doc1, stronger effect = lower value
  normalized growth: 0.959 (inactive)
Locus YGL248W, strain PDE1, stronger effect = lower value
  normalized growth: 0.368 (active)
Locus YGL253W, strain hxk2, stronger effect = lower value
  normalized growth: 0.973 (inactive)
Locus YGR078C, strain PAC10, stronger effect = lower value
  normalized growth: 0.334 (active)
Locus YGR135W, strain pre9, stronger effect = lower value
  normalized growth: 0.117 (active)
Locus YGR229C, strain SMI1, stronger effect = lower value
  normalized growth: 0.0707 (active)
Locus YGR252W, strain gcn5, stronger effect = lower value
  normalized growth: 0.174 (active)
Locus YHR013C, strain ard1, stronger effect = lower value
  normalized growth: 0.886 (inactive)
Locus YHR027C, strain rpn1, stronger effect = lower value
  normalized growth: 1.02 (inactive)
Locus YHR030C, strain SLT2, stronger effect = lower value
  normalized growth: 0.183 (active) and 0.967 (inactive)
Locus YHR079C, strain IRE1 (second series), stronger effect = lower value
  normalized growth: 0.646 (active)
Locus YHR079C, strain IRE1, stronger effect = lower value
  normalized growth: 0.964 (inactive)
Locus YHR094C, strain hxt1, stronger effect = lower value
  normalized growth: 0.949 (inactive)
Locus YHR129C, strain ARP1, stronger effect = lower value
  normalized growth: 0.701 (active)
Locus YHR142W, strain chs7, stronger effect = lower value
  normalized growth: 0.89 (inactive)
Locus YHR200W, strain rpn10, stronger effect = lower value
  normalized growth: 0.162 (active)
Locus YIL066C, strain RNR3, stronger effect = lower value
  normalized growth: 0.34 (active)
Locus YIL073C, strain SPO22, stronger effect = lower value
  normalized growth: 0.147 (active)
Locus YIL125W, strain kgd1, stronger effect = lower value
  normalized growth: 0.961 (inactive)
Locus YIR030C, strain dcg1, stronger effect = lower value
  normalized growth: 0.19 (active)
Locus YJL092W, strain hpr5, stronger effect = lower value
  normalized growth: 0.991 (inactive)
Locus YJL095W, strain BCK1 (second series), stronger effect = lower value
  normalized growth: 0.995 (inactive)
Locus YJL095W, strain BCK1, stronger effect = lower value
  normalized growth: 0.108 (active) and 0.995 (inactive)
Locus YJL115W, strain asf1, stronger effect = lower value
  normalized growth: 1.01 (inactive)
Locus YJL129C, strain trk1, stronger effect = lower value
  normalized growth: 0.954 (inactive)
Locus YJL134W, strain LCB3, stronger effect = lower value
  normalized growth: 0.987 (inactive)
Locus YJL154C, strain vps35, stronger effect = lower value
  normalized growth: 1.02 (inactive)
Locus YJL164C, strain tpk1, stronger effect = lower value
  normalized growth: 0.931 (inactive)
Locus YJL166W, strain qcr8, stronger effect = lower value
  normalized growth: 0.894 (active)
Locus YJL168C, strain set2, stronger effect = lower value
  normalized growth: 0.714 (active)
Locus YJL187C, strain SWE1 (second series), stronger effect = lower value
  normalized growth: 0.243 (active)
Locus YJR043C, strain POL32, stronger effect = lower value
  normalized growth: 0.635 (active)
Locus YJR066W, strain TOR1, stronger effect = lower value
  normalized growth: 0.919 (inactive)
Locus YJR075W, strain HOC1, stronger effect = lower value
  normalized growth: 0.392 (active)
